We go through ten compounds from PMC7826789 (International Journal of Molecular Sciences, 2021).

Some test systems named below: FLT3(K663Q); FLT3(N841I); FLT3(R834Q); FLT3-autoinhibited; FLT3; FLT4; FRK; FYN; GAK; GRK1; GRK4; GRK7; GSK3A; GSK3B; HCK; HIPK1.
Holding throughout (details): Compound Concentration (nM):1000
Another test has as its system T1, GCN2(Kin.Dom.2,S808G).
T1 construct: gene EIF2AK4

The test system of the next test is T2, GRK2.
T2 construct: gene ADRBK1

For the next test, the system named is T3, GRK3.
T3 construct: gene ADRBK2

For another test, the system named is T4, HASPIN.
T4 construct: gene GSG2

Each structure is given as a SMILES string.
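Also: KINOMEscan scanMAX binding as percent activity remaining versus control; lower means stronger binding.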

For the compound `Cl.O=S1CCN(Cc2ccc(-c3ccc4ncnc(Nc5ccc(OCc6ccccc6)c(F)c5)c4c3)o2)CC1` [GW576924A], the “Percent Control” value is 93% in the test with FLT3(K663Q); 100% with FLT3(N841I); 100% in the test with FLT3(R834Q); 87% in the test on FLT3-autoinhibited; 90% in the test on FLT3; 100% in the test with FLT4. Moreover, the “Percent Control” value with FRK was 100%; in the test with FYN, 100%; with GAK, 100%; in the test on GCN2(Kin.Dom.2,S808G), 100%; in the test with GRK1 it was 98%; in the test with GRK2, 100%. The “Percent Control” value in the test on GRK3 was 100%; with GRK4, 100%; with GRK7 it was 100%; in the test on GSK3A it was 100%; with GSK3B, 100%; in the test with HASPIN, 96%. Besides, the “Percent Control” value with HCK and with HIPK1 was 100% in each case.
In the case of `CCS(=O)(=O)c1ccc(OC)c(Nc2ncc(-c3cccc(F)c3)o2)c1` [GW621970X], the “Percent Control” value is reported as 7.9% in the test with FLT3(K663Q); 56% with FLT3(N841I); 29% in the test on FLT3(R834Q); 7.9% in the test on FLT3-autoinhibited; 5% in the test with FLT3; 5% in the test with FLT4. Also, the “Percent Control” value in the test on FRK was 16%; with FYN it was 26%; in the test on GAK, 63%; in the test on GCN2(Kin.Dom.2,S808G), 71%; in the test on GRK1 it was 100%; in the test with GRK2 it was 100%. The “Percent Control” value in the test on GRK3 was 100%; in the test on GRK4 it was 100%; in the test on GRK7, 100%; in the test with GSK3A it was 94%; in the test on GSK3B it was 91%; in the test with HASPIN it was 79%. Moreover, the “Percent Control” value in the test with HCK was determined as 32%; with HIPK1 it was 82%.
For the compound `COc1cc2ncn(-c3cc(O[C@H](C)c4ccccc4Cl)c(C(N)=O)s3)c2cc1OC` [GSK237701A], the “Percent Control” value in the test with FLT3(K663Q) came to 6.5%; in the test with FLT3(N841I), 3.3%; in the test with FLT3(R834Q), 14%; with FLT3-autoinhibited, 95%; in the test with FLT3, 21%; with FLT4, 9.4%. For the same compound, the “Percent Control” value with FRK is 100%; with FYN it was 100%; with GAK, 17%; in the test on GCN2(Kin.Dom.2,S808G), 31%; in the test on GRK1, 100%; in the test on GRK2, 95%. The “Percent Control” value is 97% with GRK3; 18% in the test on GRK4; 99% with GRK7; 85% with GSK3A; 97% in the test with GSK3B; 94% in the test with HASPIN. For the same compound, the “Percent Control” value is listed as 64% with HCK and 68% in the test on HIPK1.
For the compound `C[C@@H](Oc1cc(-n2cnc3ccc(OC4CCN(C)CC4)cc32)sc1C(N)=O)c1ccccc1Cl` [GSK579289A], the “Percent Control” value in the test with FLT3(K663Q) came out at 17%; with FLT3(N841I), 8.1%; in the test on FLT3(R834Q) it was 18%; in the test with FLT3-autoinhibited it was 87%; in the test on FLT3, 18%; in the test on FLT4, 81%. Further, the “Percent Control” value in the test with FRK was 93%; in the test with FYN it was 86%; in the test on GAK, 69%; in the test on GCN2(Kin.Dom.2,S808G), 39%; in the test on GRK1, 75%; in the test with GRK2, 86%. The “Percent Control” value with GRK3 is 78%; in the test on GRK4 it was 37%; with GRK7 it was 85%; in the test with GSK3A, 98%; with GSK3B it was 100%; with HASPIN it was 55%. Moreover, the results for the “Percent Control” value in the test on HCK and in the test on HIPK1 were 91% and 61%, respectively.
As for `C/C(Nc1ccc(S(N)(=O)=O)cc1)=C1/C(=O)Nc2ccccc21` [GW335962X], the “Percent Control” value came to 60% with FLT3(K663Q); 83% in the test on FLT3(N841I); 40% with FLT3(R834Q); 7.7% with FLT3-autoinhibited; 56% in the test with FLT3; 100% in the test on FLT4. The “Percent Control” value was 96% with FRK; 90% in the test on FYN; 61% in the test with GAK; 100% with GCN2(Kin.Dom.2,S808G); 85% in the test on GRK1; 98% in the test on GRK2. For the same compound, the “Percent Control” value was 100% in the test on GRK3; 100% with GRK4; 97% in the test on GRK7; 90% with GSK3A; 97% with GSK3B; 33% in the test on HASPIN. Further, the “Percent Control” value with HCK and in the test with HIPK1 was 79% throughout.
Turning to `CCS(=O)(=O)c1ccc(OC)c(Nc2ncc(-c3cccc(OC)c3)o2)c1` [GW580509X], the “Percent Control” value with FLT3(K663Q) worked out at 10%; in the test on FLT3(N841I), 0%; with FLT3(R834Q) it was 18%; in the test with FLT3-autoinhibited it was 40%; in the test with FLT3, 5.9%; in the test on FLT4, 13%. The “Percent Control” value with FRK is 39%; in the test with FYN, 48%; in the test with GAK it was 38%; in the test on GCN2(Kin.Dom.2,S808G), 82%; in the test with GRK1 it was 100%; in the test with GRK2, 100%. The “Percent Control” value with GRK3 is 100%; with GRK4, 100%; in the test on GRK7, 100%; with GSK3A it was 91%; with GSK3B, 85%; with HASPIN it was 83%. In addition, the “Percent Control” value in the test on HCK is reported as 49%; with HIPK1 it was 42%.
Take `Nc1ncnc2occ(-c3ccc(NC(=O)Nc4cc(C(F)(F)F)ccc4F)cc3)c12` [GW770249X]: the “Percent Control” value in the test on FLT3(K663Q) came to 0.5%; in the test with FLT3(N841I) it was 0%; in the test on FLT3(R834Q) it was 0%; in the test on FLT3-autoinhibited it was 33%; in the test with FLT3, 0.1%; in the test on FLT4, 0.7%. In addition, the “Percent Control” value in the test on FRK is 12%; with FYN, 95%; in the test on GAK, 100%; with GCN2(Kin.Dom.2,S808G), 99%; in the test on GRK1, 100%; in the test with GRK2 it was 100%. Besides, the “Percent Control” value was 98% with GRK3; 100% in the test with GRK4; 100% with GRK7; 23% in the test with GSK3A; 100% in the test on GSK3B; 100% in the test with HASPIN. The “Percent Control” value with HCK was 74%; in the test on HIPK1 it was 51%.
Take `COc1ccc2[nH]c3c4[nH]c5ccc(OC)cc5c4c4c(c3c2c1)C(=O)NC4=O` [GW296115X]: the “Percent Control” value in the test on FLT3(K663Q) came out at 9.7%; in the test with FLT3(N841I) it was 0%; with FLT3(R834Q) it was 6.3%; in the test on FLT3-autoinhibited, 53%; in the test with FLT3 it was 28%; in the test with FLT4, 71%. The “Percent Control” value is 88% with FRK; 84% in the test with FYN; 0.3% in the test on GAK; 74% in the test on GCN2(Kin.Dom.2,S808G); 95% in the test on GRK1; 88% in the test with GRK2. Also, the “Percent Control” value in the test on GRK3 was 70%; with GRK4, 100%; with GRK7, 64%; in the test with GSK3A it was 100%; in the test with GSK3B, 68%; in the test with HASPIN, 76%. Besides, the “Percent Control” value with HCK is 74%; with HIPK1, 56%.
In the case of `CCc1ccc(Oc2nccc(-c3c(-c4ccc(F)cc4)ncn3C3CCNCC3)n2)cc1` [SB-242719], the “Percent Control” value in the test on FLT3(K663Q) is 96%; in the test with FLT3(N841I), 69%; in the test on FLT3(R834Q), 90%; with FLT3-autoinhibited, 100%; in the test on FLT3, 71%; in the test on FLT4 it was 95%. For the same compound, the “Percent Control” value with FRK is 99%; with FYN it was 96%; with GAK, 84%; with GCN2(Kin.Dom.2,S808G), 100%; in the test on GRK1, 92%; in the test with GRK2, 94%. In addition, the “Percent Control” value is 90% in the test with GRK3; 100% with GRK4; 100% with GRK7; 97% in the test on GSK3A; 100% in the test on GSK3B; 86% in the test on HASPIN. Besides, the “Percent Control” value in the test with HCK was 99%; in the test on HIPK1, 80%.
For `COc1cc(C)c(N(C)C(=O)CN(C)C)cc1Nc1nc(Nc2cccc(F)c2C(N)=O)c2cc[nH]c2n1` [GSK2219385], the “Percent Control” value worked out at 100% in the test with FLT3(K663Q); 93% in the test on FLT3(N841I); 100% in the test on FLT3(R834Q); 100% in the test with FLT3-autoinhibited; 91% in the test on FLT3; 100% with FLT4. Besides, the “Percent Control” value in the test with FRK was 100%; with FYN, 100%; in the test on GAK it was 56%; with GCN2(Kin.Dom.2,S808G), 100%; with GRK1, 69%; in the test with GRK2, 100%. For the same compound, the “Percent Control” value in the test on GRK3 is 80%; in the test with GRK4 it was 100%; with GRK7, 70%; in the test on GSK3A, 100%; in the test on GSK3B, 100%; in the test on HASPIN, 41%. Also, the entries for the “Percent Control” value with HCK and in the test on HIPK1 were 100% and 71%, respectively.
